# Bioassay records deposited in PubChem BioAssay by National Center for Advancing Translational Sciences (NCATS).
# DT40 TDP1 CPT – DT40-hTDP1 cell growth loss with CPT; chicken DT40 Tdp1-/-;hTDP1 cells + 20 nM CPT, ATP luminescence, 48 h; 12% of 420,000 active; Potency, µM (highest dose often 46.2 µM), for the others: at the top dose activity change, negative = growth inhibition, most hits filed as inhibitors; also: potency is read from the fitted curve at half-maximal effect; nearly all actives have a fitted effect of over 55% in size
#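 Chicken DT40 Tdp1-/- cells stably complemented with human TDP1 were seeded at 400 cells/well in medium containing 20 nM camptothecin, exposed to pin-transferred compounds, and grown at 37 °C for at least 48 hr. Viability was read as ATP luminescence.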
# 12-LOX inh – inhibitors of human 12S-lipoxygenase ALOX12 | P18054 | purified 12hLO, xylenol orange hydroperoxide absorbance | Potency, µM (top dose mostly 108 µM), for inactives: at the highest dose activity change, negative = inhibition, most hits filed as inhibitors | 1.1% of 580,000 active; also: potency is read from the fitted curve at half-maximal effect
# Target sequence (P18054 whole entry, looked up): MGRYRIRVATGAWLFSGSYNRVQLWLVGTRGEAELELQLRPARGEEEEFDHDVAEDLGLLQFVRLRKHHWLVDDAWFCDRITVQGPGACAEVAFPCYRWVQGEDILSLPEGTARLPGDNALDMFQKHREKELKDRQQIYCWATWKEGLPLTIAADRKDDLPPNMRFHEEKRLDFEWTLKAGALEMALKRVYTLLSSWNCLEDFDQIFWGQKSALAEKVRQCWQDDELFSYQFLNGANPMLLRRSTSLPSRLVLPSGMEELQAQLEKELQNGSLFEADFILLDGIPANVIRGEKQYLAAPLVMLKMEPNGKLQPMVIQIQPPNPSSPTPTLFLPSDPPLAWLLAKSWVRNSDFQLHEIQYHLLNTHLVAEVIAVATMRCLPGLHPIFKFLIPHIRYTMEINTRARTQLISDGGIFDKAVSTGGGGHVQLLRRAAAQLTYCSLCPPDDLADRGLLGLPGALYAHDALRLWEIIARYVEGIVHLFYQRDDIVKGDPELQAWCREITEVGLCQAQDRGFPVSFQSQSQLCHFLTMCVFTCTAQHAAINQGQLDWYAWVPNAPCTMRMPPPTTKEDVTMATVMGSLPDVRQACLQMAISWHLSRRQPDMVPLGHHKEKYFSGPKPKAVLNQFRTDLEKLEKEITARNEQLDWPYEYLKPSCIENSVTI
#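 Purified human 12hLO (150 nM final) in 25 mM Hepes, 0.01% Triton X-100, pH 7.0 was preincubated 15 min at room temperature with compound. Then 40 uM arachidonic acid was added, 30 min. Hydroperoxide was read by Fe-XO absorbance ratio 573/405 nm.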
# IL1B secr inh – inflammasome signaling inhibition, IL-1 beta readout; 4.7% of 360,000 active; AID 743279; activity change, % at 57.5 µM; THP-1 LPS/ATP IL-1B secretion, AlphaLISA, 16 h; stronger effect = lower value; in the data active = activity change below about -50%; inconclusive = mostly about -30% to -49%
#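 Secreted IL-1B measured by AlphaLISA bead assay after 16 h compound exposure of THP-1 cells; compounds (final up to 57.5 uM) added 1 h before LPS (250 ng/mL) and ATP (1.25 mM) stimulation; lower signal means less secretion.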
# HT1080-NT tox – kills 2HG-producing HT-1080-NT fibrosarcoma cells; HT-1080-NT fibrosarcoma viability, CellTiter-Glo ATP luminescence, 48 h; Potency, µM (highest dose often 46.1 µM), without a hit: at the top dose activity, negative = less viability, hits mostly cytotoxic; 1.6% of 360,000 active; AID 686970;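 also: NT is the 2HG producing partner of a matched IDH1 knockdown line; potency is read from the fitted curve at half-maximal effect; 0% = DMSO-treated cells and -100% = media-only wells without cells; nearly all actives have a fitted effect of over 55% in size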
#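 A 48-hour cytotoxicity screen used HT-1080-NT cells plated 2 hours before compound delivery. ATP-based CellTiter-Glo luminescence measured viability, normalized to DMSO and no-cell controls.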
# DT40 TDP1 no CPT – qHTS for Inhibitors of human tyrosyl-DNA phosphodiesterase 1 (TDP1): qHTS in cells in absence of CPT; AID 686978, 2013; Potency, µM (doses to about 46.2 µM), for the others: at the highest dose activity change, negative = growth inhibition, usual class: inhibitors; DT40 Tdp1-/- hTDP1 cells, no CPT, ATP luminescence, 48 h; 15% of 420,000 active; also: potency is read from the fitted curve at half-maximal effect; nearly all actives have a fitted effect of over 55% in size
#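 Chicken DT40 Tdp1-/- cells complemented with human TDP1, screened without camptothecin (DMSO vehicle only), 400 cells/well. Compounds pin-transferred, cells incubated at 37 °C for at least 48 hr. Growth read as ATP-dependent luminescence (CellTiter-Glo, 30 min at RT).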
# HT1080 IDH1KD tx – toxicity to HT-1080 IDH1 knockdown cells (counter line); HT-1080 IDH1 knockdown viability, ATP luminescence, 48 h; Potency, µM (top dose mostly 46.1 µM), inactives show at the top dose activity, negative = toxicity, usual class: cytotoxic; 2% of 360,000 active;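 also: potency is read from the fitted curve at half-maximal effect; 0% = DMSO wells and -100% = cell-free medium wells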
#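 After a 2 h attachment period, IDH1KD HT-1080 cells took pin-transferred compound for 48 h at 37 °C; ATP-based luminescence after 10 min room-temperature reagent incubation reported viability.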
# An asterisk follows results filed as active; ? = inconclusive; · = not tested or not shown. Shown is part of a subset that was picked to be rich in hits. Unless noted, calls follow the shape of the dose curve; as a rule, active = well fitted curve in the direction sought with a large enough effect; inconclusive = small, poorly fitted or top-dose-only effect, or another doubt; inactive = no such curve, though single readings can be large; an effect the other way counts as inactive or inconclusive. Unless noted, % is scaled to controls: 0 for no effect and ±100 for the full control effect.
SMILES,DT40 TDP1 CPT,12-LOX inh,IL1B secr inh,HT1080-NT tox,DT40 TDP1 no CPT,HT1080 IDH1KD tx
CCc1nc2c(OCc3ccc(OC)cc3)cccn2c1N(C)C(=O)C(C)C,?,17%,7,0%,?,0%
O=C(CSc1nc(-c2cccs2)nc2ccccc12)N1CCCCC1,·,-41%,·,·,·,·
COc1cccc(-n2c(SCC(=O)Nc3cccc(Cl)c3)nc3c(oc4ccccc43)c2=O)c1,?,-23%,·,·,-5%,·
O=C(Nc1cc(F)ccc1F)Nc1ccc(Cl)cc1C(F)(F)F,·,-20%,·,·,·,·
O=C(Nc1ccc2nc(-c3ccco3)c(-c3ccco3)nc2c1)N1CCCCCC1,12µM*,·,?,-29%,15µM*,?
Cc1ccc(C(=O)N/C(=C\c2ccc(-c3cccc([N+](=O)[O-])c3)o2)C(=O)NCCCN2CCOCC2)cc1,?,16%,-12,18µM*,?,?
CNc1nc(-c2ccccc2)[n+](-c2ccc(C)cc2)s1,3.3µM*,7.1µM*,-79*,-9%,5.2µM*,1%
CSc1ccccc1C(=O)Nc1ccc(F)cc1,·,-7%,·,·,·,·
O=C1C(=O)N(CCN2CCOCC2)C(c2ccc(F)cc2)/C1=C(\O)c1ccc(Br)cc1 (stereo not drawn),·,-3%,·,·,·,·
COc1cccc(NC(=O)CN(C)CC(=O)NC(=O)NCc2ccccc2)c1,·,-5%,·,·,·,·
COc1cccc(CNC(=O)C(c2ccc(F)cc2)N(C)C)c1OC (stereo not drawn),·,25%,·,·,·,·
COc1cc(C)c(NC(=O)c2cc(C3CC3)nc3c2cnn3C(C)C)cc1OC,?,-24%,-13,0%,16µM*,-17%
CC1Cc2ccccc2C[N+]1(C)CC(=O)c1ccc(I)cc1 (stereo not drawn),10µM*,·,·,·,14µM*,·
CCNC(=O)c1ccc(CNC(C)=O)cc1,·,24%,·,·,·,·
COc1cccc(OCc2nc3ncc(Br)cc3[nH]2)c1,4.1µM*,-7%,60,2.2µM*,2.9µM*,?
CC(=O)N(CCC1(CCC(C)C)CCOC(C)(C)C1)Cc1ccccc1 (stereo not drawn),·,-38%,·,·,·,·
CCOc1ccc(NC(=O)Cc2ccc(-n3c(C)nc4cccnc43)cc2)cc1,?,-13%,·,·,?,·
CCN(CC)CCSc1nc2ccccc2c(=S)n1-c1ccccc1,?,?,-56*,?,23µM*,?
CC1CCCCC12NC(=O)N(CC(=O)Nc1ccc(Cl)c(S(=O)(=O)N3CCOCC3)c1)C2=O (stereo not drawn),?,6%,24,-1%,18µM*,-1%
OCCN1CCN(c2ncnc3c2cnn3-c2cccc(Cl)c2)CC1,?,-17%,·,·,?,·
CCc1cc(=O)n(CC(=O)Nc2ccc(Br)cc2)c(N2CCOCC2)n1,·,21%,·,·,·,·
CCOc1ccc2ccccc2c1CNCCc1ccc(S(N)(=O)=O)cc1,-27%,?,-28,-13%,?,-17%
Cc1cc(C)cc(OCc2nc3ncc(Br)cc3[nH]2)c1,2.3µM*,3%,41,?,2.3µM*,?
CC(C)N1C(=O)[C@@H]2[C@@H](CCN2C(=O)CC(C)(C)CC(=O)O)N(Cc2cccc(F)c2)C1=O,·,13%,·,·,·,·
O=C(CC1(O)C(=O)N(CCc2ccccc2)c2ccc(Br)cc21)c1ccccc1 (stereo not drawn),?,-25%,·,·,?,·
SMILES,DT40 TDP1 CPT,12-LOX inh,IL1B secr inh,HT1080-NT tox,DT40 TDP1 no CPT,HT1080 IDH1KD tx
Cc1nc(NCc2ccccc2)sc1C(=O)NC1CCCC1,·,3%,·,·,·,·
O=c1c2c3nc4ccccc4nc3n(/N=C/c3ccco3)c2ncn1CCC1=CCCCC1,16µM*,11%,-29,5%,21µM*,-2%
COc1cc(S(=O)(=O)N(Cc2cccnc2)Cc2cccc(OC)c2OC)ccc1-n1cnnn1,16µM*,-1%,-12,-2%,?,-3%
O=C(CN(Cc1ccco1)Cc1cccs1)N1CCN(S(=O)(=O)c2cccc(F)c2)CC1,23µM*,-1%,-24,-1%,18µM*,-17%
CCc1ccc(NC(=O)CC2C(=O)N(c3cccc(OC)c3)C(=O)N2Cc2ccco2)cc1 (stereo not drawn),?,-25%,·,·,?,·
COCCNC(=O)CN1C(=O)CCn2nc(-c3cn(C)c4ccccc34)cc21,-24%,-14%,·,·,39%,·
CCOc1ccc(OCC)c(NC(=O)CN2CCN(c3cccc(C)c3C)CC2)c1,16µM*,?,11,8%,23µM*,3%
Cc1c(NC(=O)/C=C/c2cn(-c3ccccc3)nc2-c2ccc(F)cc2)c(=O)n(-c2ccccc2)n1C,15µM*,-4%,-7,-6%,?,0%
C=CCSc1nc(N)c(C(=O)Nc2ccccc2OC)cc1C(=O)Nc1ccccc1,8.2µM*,0%,41,-3%,8.2µM*,-12%
Cc1ccc(C)c(OCCCCN2CCNCC2)c1C,15µM*,1%,-13,-23%,6.5µM*,-17%
COc1ccc(C(=O)OC(C)C(=O)NC2CCCc3ccccc32)cc1OC (stereo not drawn),-30%,-2%,-52*,4%,-16%,-1%
COc1cccc(-n2nnnc2SCC(=O)Nc2ccc3c(c2)OCCO3)c1,-24%,-8%,21,14µM*,-29%,?
O=C1CC(c2cccc([N+](=O)[O-])c2)c2cc3c(cc2N1)CCC3 (stereo not drawn),18µM*,-25%,53,?,26µM*,?
CC(=O)N1c2ccc(S(=O)(=O)NCCC(=O)Nc3ccc(Cl)cc3)cc2CC1C (stereo not drawn),18µM*,-3%,3,7%,?,2%
